Source: PubChem (National Center for Advancing Translational Sciences (NCATS))
An excerpt weighted towards active compounds, which were near 10% of everything screened.
HEK cytotox = cytotoxic compounds in HEK 293 cells | HEK 293 viability, ATP luminescence (CellTiter-Glo), 48-72 h | Potency, µM (series often up to 115 µM), for inactives: at the highest dose activity change, negative = cytotoxicity, hits mostly inhibitors | actives 6.6% (n = 94,000); note: nearly all actives have a fitted effect of over 60% in size
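Viability of HEK 293 cells, plated at 250 cells/well, was judged by cellular ATP after compound treatment for 48 or 72 hr. Luminescence was imaged 10 min after CellTiter-Glo addition at room temperature.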
NIH3T3 tox = kills NIH 3T3 cells; NIH 3T3 viability, CellTiter-Glo ATP luminescence, 48-72 h; Potency, µM (highest dose often 96.7 µM), for inactives: at the top dose activity change, negative = cytotoxicity, usual class: inhibitors; actives 4.3% (n = 94,000); AID 1345082; note: nearly all actives have a fitted effect of over 55% in size
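First NIH 3T3 cells are plated at 400 cells/well; next compound is pinned in; then plates incubate 48 or 72 hr at 37 °C; finally CellTiter-Glo is added and luminescence read after 10 min.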
hNpr1 antagonist = blocks ANP-stimulated signaling of human Npr1 receptor. P16066. actives 1.6% (n = 76,000). Potency, µM (top dose mostly 46.3 µM), inactives show at the highest dose activity change, negative = inhibition, actives largely listed as inhibitors. HEK293 hNpr1 GloSensor cGMP, ANP-stimulated luminescence; calls by dose curve; note: nearly all actives have a fitted effect of over 60% in size
Target sequence (P16066 whole entry, looked up): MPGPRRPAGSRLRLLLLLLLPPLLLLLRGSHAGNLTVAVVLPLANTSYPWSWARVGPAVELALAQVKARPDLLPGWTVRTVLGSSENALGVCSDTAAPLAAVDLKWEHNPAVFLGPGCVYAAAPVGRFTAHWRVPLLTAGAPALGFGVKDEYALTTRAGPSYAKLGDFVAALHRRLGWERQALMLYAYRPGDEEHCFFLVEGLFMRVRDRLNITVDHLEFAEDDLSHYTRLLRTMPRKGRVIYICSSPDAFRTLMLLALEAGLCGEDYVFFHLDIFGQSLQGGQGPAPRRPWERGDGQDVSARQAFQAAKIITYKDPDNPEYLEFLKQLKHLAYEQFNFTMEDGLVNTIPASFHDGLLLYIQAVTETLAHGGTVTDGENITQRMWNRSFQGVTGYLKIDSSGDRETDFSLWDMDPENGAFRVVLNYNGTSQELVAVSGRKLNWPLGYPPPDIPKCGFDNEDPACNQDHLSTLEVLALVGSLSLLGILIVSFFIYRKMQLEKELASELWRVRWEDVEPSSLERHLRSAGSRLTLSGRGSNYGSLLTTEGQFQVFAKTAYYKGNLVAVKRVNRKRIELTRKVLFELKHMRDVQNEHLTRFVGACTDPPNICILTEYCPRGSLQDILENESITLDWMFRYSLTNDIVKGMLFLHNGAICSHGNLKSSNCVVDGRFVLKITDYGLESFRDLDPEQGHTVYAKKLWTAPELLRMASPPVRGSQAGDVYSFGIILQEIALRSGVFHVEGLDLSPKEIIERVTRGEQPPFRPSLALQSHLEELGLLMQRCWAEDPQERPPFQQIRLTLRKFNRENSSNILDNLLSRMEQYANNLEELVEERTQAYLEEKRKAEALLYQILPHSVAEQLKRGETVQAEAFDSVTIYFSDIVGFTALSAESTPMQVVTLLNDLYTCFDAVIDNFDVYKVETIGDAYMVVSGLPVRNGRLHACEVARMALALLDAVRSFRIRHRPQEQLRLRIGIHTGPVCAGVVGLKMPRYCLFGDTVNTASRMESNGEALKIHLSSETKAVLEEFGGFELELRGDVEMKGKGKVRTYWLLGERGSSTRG
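Compound pre-incubated 30 min at room temperature on GloSensor-loaded HEK293 cells stably carrying hNpr1 and the pGS-40F cGMP biosensor. Stimulation uses hNppA at 0.1 nM final; luminescence is taken at baseline and 20 min post-agonist.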
GPT2 inhibitor = GPT2 alanine aminotransferase inhibition. actives 0.25% (n = 100,000). Potency, µM (titrated, usually from 57.7 µM), without a hit: top-dose activity change, negative = inhibition, usual class: inhibitors. Recombinant GPT2, coupled pyruvate oxidase/HRP Amplex Red fluorescence; note: nearly all actives have a fitted effect of over 60% in size
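Inhibition is scored from Amplex Red fluorescence generated when pyruvate oxidase and HRP act on pyruvate released by GPT2. Reactions contain 10ng/uL enzyme, 250uM a-KG and 2mM L-alanine and run 30 min at room temperature.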
Luciferase inh = inhibitors of firefly (Photinus pyralis) luciferase. P08659. purified P. pyralis luciferase, luminescence, biochemical. Potency, µM (highest dose often 115 µM), actives largely listed as inhibitors. actives 2.5% (n = 76,000). AID 1347043; note: nearly all actives have a fitted effect of over 65% in size
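Purified 10nM P. pyralis luciferase with 10uM D-luciferin and 10uM ATP in 50mM Tris acetate pH 7.5, 10mM Mg acetate, 0.01% Tween-20, 0.05% BSA. qHTS titration; luminescence read by CCD imager.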
Numbers without * were called inactive; i = inactive; ? = inconclusive; nt = no result shown; [ ] = dose if it differs, or a comment. Unless noted, calls come from the whole dose curve; as a rule, active = well fitted curve in the direction sought with a large enough effect; inconclusive = small, poorly fitted or top-dose-only effect, or another doubt; inactive = no such curve, though single readings can be large; an effect the other way counts as inactive or inconclusive. % is set by controls: 0 for no effect and ±100 for the full control effect; potency is the fitted concentration of half-maximal effect.

SMILES	HEK cytotox	NIH3T3 tox	hNpr1 antagonist	GPT2 inhibitor	Luciferase inh
Cn1ncc2c(C(=O)NCc3cccc(F)c3)cc(-c3ccccc3F)nc21	44.7µM*	?	nt	nt	nt
O=C(NCCn1cccc1-c1nc(-c2ccc3c(c2)OCO3)no1)c1ccc2c(c1)OCO2	-7.0%	-7.9%	-17.2%	i	10µM*
CC(C)c1ccc(C(=O)NC[C@@H]2CC[C@H]3C[C@@H]2C3(C)C)cc1	?	?	5.1%[70.6 µM]	-2.7%[88.5 µM]	i
O=C(NC1CCCCC1)N1CCC(c2nc(C3CCOCC3)no2)CC1	-7.7%	-13.8%	11.8%	0.3%	i
COc1ccc(-c2noc([C@@H]3C[C@@H](O)CN3Cc3ccc(S(C)(=O)=O)cc3)n2)cc1	-19.5%[172 µM]	-16.3%[174 µM]	-5.4%[70.6 µM]	1.0%[88.5 µM]	i
CCc1ccc(CN2CCCCC23Cc2ccccc2CNC3=O)cc1 (configuration not stated)	?	?	nt	i	nt
COc1ccc(-c2nc(CC3CCN(C(=O)c4ccoc4)C3)no2)cc1 (configuration not stated)	?	?	nt	i	nt
Cc1ccc(C(=O)N2CCC(CCC(=O)N3CCCCC3)CC2)cc1	?	-13.4%	1.5%	-1.3%	28.2µM*
COc1ccc(C)cc1NC(=O)Cn1cccc1-c1nc(-c2ccc3c(c2)OCO3)no1	?	39.8µM*	-7.5%	-12.4%	i
COc1ccc(-c2cc(N3CCN(C(=O)c4c[nH]c5ccccc45)CC3)n[nH]2)cc1	?	25.1µM*	0.0%	i	i
O=C(Nc1ccc(F)cc1)[C@@H]1C[C@@H](c2cccc(C(F)(F)F)c2)N(CC2CCOCC2)C1	?	25.1µM*	-18.0%	-0.1%	i
O=C(C1CCCN1C(=O)NC1CCCC1)N1CCC(N2Cc3ccccc3C2=O)CC1 (configuration not stated)	1.6%	-11.0%	nt	i	nt
COCCc1nc(-c2cnc(C3CC3)nc2)n(-c2ccc(F)cc2F)n1	?	89.1µM*	1.3%	-33.5%	i
N#Cc1cccc(CN2CCc3nc(C(=O)NCC4CC4)oc3CC2)c1	?	?	-24.4%[70.6 µM]	-2.4%[88.5 µM]	i
Cn1nc(C(=O)N2CCC3(CC2)N=C(c2ccccc2)NO3)c2ccccc21	?	-3.4%	-3.6%	i	35.5µM*
COc1cccc(NC(=O)NC[C@H]2O[C@@H](CC(=O)N3CCN(c4ccc(F)cc4)CC3)[C@H](O)[C@@H]2O)c1	1.7%	-11.4%	0.3%	-0.5%	i
Cc1ccc(C2=NC3(CCN(C(=O)c4ccccc4C)CC3)ON2)cc1	?	-1.2%	-12.3%	-10.1%	?
Cc1ncc(CN2CCCC2C(=O)Nc2ccc(-c3cccc(F)c3)cc2)n1C (configuration not stated)	20µM*	?	15.5%	i	i
O=C(NCc1cccc(F)c1)c1nc2c(o1)CCN(Cc1cccc(F)c1F)CC2	50.1µM*	44.7µM*	?	-2.3%[88.5 µM]	i
CC(C)(C)CC(=O)N[C@H]1CC(C)(C)[C@@H]2C[C@@](C)(O)CC[C@]12CCC(=O)NCCc1c[nH]c2ccccc12	-10.6%	?	-2.0%	i	i
COc1ccc(CNC(=O)C[C@@H]2CCNC[C@@H]2Cc2cc(-c3ccc(F)cc3)on2)cc1	79.4µM*	?	-6.3%	i	i
O=C1CC(c2ccccc2)N(C(=O)CNC(=O)c2ccc3cc[nH]c3c2)CCCCCN1 (configuration not stated)	?	-11.7%	2.7%	-9.5%	i
Cc1ccc(NC(=O)c2cc3c(s2)CN(C2CC2)C3)cc1	?	?	-30.1%	i	8.91µM*
CO[C@H]1C(=O)N(C(C)C)[C@H]1C1CCN(Cc2cn[nH]c2-c2ccccc2)CC1	-10.1%	-25.7%	nt	i	nt
COc1ncc(CN2CCc3c(n(Cc4cccnc4)n(-c4ccccc4)c3=O)C2)cn1	-22.1%[172 µM]	?	-1.8%[70.6 µM]	-6.7%[88.5 µM]	i
SMILES	HEK cytotox	NIH3T3 tox	hNpr1 antagonist	GPT2 inhibitor	Luciferase inh
COc1ccccc1Nc1ccnc(N2CCCC(C(=O)NCC3CC3)C2)n1 (configuration not stated)	?	35.5µM*	nt	-10.8%	nt
CN(Cc1cccc(C(F)(F)F)c1)C(=O)c1ccc(F)cc1	?	?	-1.4%[70.6 µM]	i	i
CC1=C[C@@H](CNC(=O)[C@@H]2CCCC[C@@H]2C(=O)O)[C@H](C(C)C)C[C@H]1Cc1nc2ccccc2[nH]1	?	-28.0%	2.6%	i	i
O=C(c1ccccc1)N1CCN(C(=O)c2cccc(-c3ccccn3)c2)CC1	-11.0%	-11.9%	nt	-3.1%	nt
COCCN[C@@H]1C[C@@H]2c3[nH]c4ccccc4c3C[C@@H](C(=O)OC)N2[C@H](c2ccc(Cl)c(F)c2)C1	?	14.1µM*	?	i	i
O=C(Cc1ccccc1)N1CCCN(c2ccc3nnc(C4CC4)n3n2)CC1	3.2%	-3.5%	nt	nt	nt
COc1ccc(Nc2ccnc(N3CCCC(C(=O)NCc4ccc(F)cc4)C3)n2)cc1 (configuration not stated)	?	28.2µM*	nt	i	nt
COc1cc(C(=O)O)ccc1NC(=O)C1NC(CC(C)(C)C)C(C#N)(c2ccc(Cl)cc2F)C1c1cccc(Cl)c1F (configuration not stated)	nt	nt	nt	i	nt
COc1cc2c(cc1OC)C(CNC(=O)c1ccco1)N(C(=O)Nc1cccc(F)c1)CC2 (configuration not stated)	44.7µM*	-19.0%	1.2%	-9.3%	i
COc1ccc2nc3n(c2c1)[C@@H](CNCc1cnc2ccccc2c1)COC3	-27.2%[172 µM]	-25.4%[138 µM]	-14.7%[70.6 µM]	-3.8%[88.5 µM]	i
Fc1ccccc1-c1noc(N2CCCCC2)n1	?	?	10µM*	i	1.58µM*
Cc1ccc(CN2CCC3(CCC3N3CCOCC3)CC2)cc1C (configuration not stated)	-1.8%	-15.2%	nt	-19.8%	nt
COc1ccc2c(c1)CCN=C2C[C@H]1CN(C(=O)C(C)(C)C)CC[C@H]1CC(=O)O	112µM*	?	-9.7%[70.6 µM]	?	i
COc1ccc(OCC2CN(Cc3ccc4c(c3)OCO4)[S+](=O)([O-])c3cccnc3O2)cc1 (configuration not stated)	?	?	nt	3.2%[27.3 µM]	nt
COc1cccc(CN2CC(Oc3ccccc3C(=O)NC3CC3)C2)n1	?	-12.4%	-14.7%	-3.6%	i
Cc1cccc(CN2CCNc3cc(-c4ccnc(C)c4)ncc3C2)c1	39.8µM*	?	-16.5%[70.6 µM]	4.8%[88.5 µM]	?
O=c1n(-c2ccc([N+](=O)[O-])cc2)nc2n1CCN(Cc1cccc3ccccc13)C2	?	?	-19.6%	i	i
COC(=O)c1ccc2nc(C[C@@H]3C[C@@H](C(C)C)[C@H](CNC4CCOCC4)C=C3C)[nH]c2c1	?	?	1.2%	-7.7%	i
CCN(CC)C(=O)/C(C#N)=C/c1cc(O)c(O)c([N+](=O)[O-])c1	nt	nt	nt	8.91µM*	nt
O[C@@H]1CCC2CC1[C@@H](O)CN2Cc1ccc(-c2ccccc2)cc1 (some centres not stated)	79.4µM*	?	nt	nt	nt
